SENP8 block-1: SENP8 (human) protease inhibition; recombinant SENP8, Nedd8 substrate fluorescence; inhibition, % at 20 µM; 360,000 tested, 0.64% active; in the data active means inhibition mostly above about 40%, no sharp cut-off; inactive means mostly below about 27%
EBI2 antag: blocks human EBI2 receptor beta-arrestin signaling; P32249; EBI2 beta-arrestin recruitment, luminescence, 7a,25-OHC stimulated; inhibition, % at 5 µM; 360,000 tested, 0.81% active; in the data active means inhibition above about 38%;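 further: enzyme fragment complementation signal reports receptor beta-arrestin coupling in cells; 0% = agonist plus DMSO wells and 100% = wells without agonist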
Target sequence (P32249 whole entry, looked up, the tested form may be a part): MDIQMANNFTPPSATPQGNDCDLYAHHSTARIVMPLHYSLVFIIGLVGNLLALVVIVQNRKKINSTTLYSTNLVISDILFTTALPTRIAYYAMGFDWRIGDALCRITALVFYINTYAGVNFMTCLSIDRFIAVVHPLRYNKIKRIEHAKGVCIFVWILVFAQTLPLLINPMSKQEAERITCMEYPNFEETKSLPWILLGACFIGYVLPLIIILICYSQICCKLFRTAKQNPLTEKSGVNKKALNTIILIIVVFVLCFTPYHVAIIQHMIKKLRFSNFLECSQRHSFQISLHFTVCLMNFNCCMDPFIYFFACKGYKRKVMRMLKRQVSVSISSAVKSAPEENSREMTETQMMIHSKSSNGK
SENP6 block: blocks the human protease SENP6 | AID 2599 | 330,000 tested, 1.8% active | inhibition, % at 10 µM | Recombinant SENP6 catalytic domain, aminoluciferin luminescence | Q9GZR1;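 active means inhibition above about 50% at the single tested dose, limit read from the data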;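 further: plate controls were DMSO wells with enzyme for no effect and DMSO wells lacking enzyme for full effect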
SENP8 block-2: SENP8 protease inhibition; Q96LD8; purified SENP8, Z-RLRGG-aminoluciferin cleavage, luminescence; inhibition, % at 10 µM; 330,000 tested, 1.2% active; in the data active means inhibition above about 50%
SENP7 block: inhibitors of human SENP7 protease; AID 434973; Q9BQF6; 330,000 tested, 1.5% active; inhibition, % at 5 µM; recombinant SENP7, Z-RLRGG-aminoluciferin luminescence, 40 min;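 active means inhibition above about 50% at the single test dose, limit read from the data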;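 further: plate controls were DMSO with enzyme for no effect and no enzyme buffer wells for full effect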
AHR act: human AHR activation. AHR-responsive luciferase reporter cells, luminescence. P35869. 320,000 tested, 2.5% active. activation, % at 5 µM. AID 2796; in the data active means activation above about 47%;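 further: 0% = vehicle wells and 100% = reference agonist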
An asterisk follows results filed as active. Compounds with a hit are over-represented: about 5% of the library has one in this group of screens.

Screening O=C(NCc1ccccc1)c1cc(C2CCCCN2C(=O)c2ccccc2)on1 (stereo unspecified) returned SENP8 block-1 6 and EBI2 antag -3.
CCc1cc2ccc(OC)cc2nc1SCC(=O)NNC(=O)c1ccco1 was read as SENP8 block-1 -44, EBI2 antag -11, SENP6 block 1, SENP8 block-2 0, SENP7 block -8 and AHR act 53*.
Screening COc1cccc(C2=Nn3c(nnc3-c3ccccc3O)SC2)c1 returned SENP8 block-1 14, EBI2 antag 13, SENP6 block -6, SENP8 block-2 -4, SENP7 block -6 and AHR act 58*.
`CC(O)CNc1ccc(-c2nn(C)c(=O)c3ccccc23)cc1[N+](=O)[O-]` (stereo unspecified) gave SENP8 block-1 6, EBI2 antag 1, SENP6 block -4, SENP8 block-2 8, SENP7 block -3 and AHR act 7.
CC(C)n1c(/C=C/c2ccccc2)nc2ccccc21 was read as SENP8 block-1 -398, EBI2 antag 8, SENP6 block 2, SENP8 block-2 3, SENP7 block 12 and AHR act 57*.
`O=C(O)C1=C[C@H](c2coc3ccccc3c2=O)C[C@H](OCc2ccc(CO)cc2)O1` gave SENP8 block-1 3, EBI2 antag -9, SENP6 block 3, SENP8 block-2 1, SENP7 block 4 and AHR act 1.
COCCNC(=O)c1cc2c(c(-c3cccc(C#CC(C)(C)O)c3)n1)[C@@H](CCO)N(S(=O)C(C)(C)C)C2 (stereo partly specified) was read as SENP8 block-1 -24 and EBI2 antag 0.
`O=C(COC(=O)c1cnccn1)c1ccc(C2CCCCC2)cc1` gave SENP8 block-1 5, EBI2 antag -10, SENP6 block 6, SENP8 block-2 -2, SENP7 block 1 and AHR act 1.
Clc1ccc2[nH]c3c(NCC4CCCO4)ncnc3c2c1 (stereo unspecified) was read as SENP6 block -5, SENP8 block-2 -9, SENP7 block -5 and AHR act 76*.
Screening COc1cccc2c1OCC/C2=N\NC(=O)COc1ccccc1C returned SENP8 block-1 -167, EBI2 antag 4, SENP6 block -10, SENP8 block-2 -8, SENP7 block 2 and AHR act 48*.
Screening O=C(Nc1ncc2c(n1)-c1ccccc1OC2)c1ccc(F)cc1 returned SENP8 block-1 -431, EBI2 antag 7, SENP6 block -12, SENP8 block-2 -2, SENP7 block -10 and AHR act 55*.
Screening CCOc1ccc(C(=O)NC(=S)Nc2cccnc2)cc1 returned SENP8 block-1 8, EBI2 antag -3, SENP6 block 10, SENP8 block-2 -15, SENP7 block 2 and AHR act 5.
For COc1cccc(NCc2cc(=O)oc3cc(-c4ccccc4)c(O)cc23)c1 the results were SENP8 block-1 -4, EBI2 antag 11, SENP6 block -3, SENP8 block-2 -1, SENP7 block -6 and AHR act 76*.
Clc1ccc(-c2nnc(Sc3nc4ccccc4o3)c3ccccc23)cc1 was read as SENP8 block-1 7, EBI2 antag 23, SENP6 block -4, SENP8 block-2 -1, SENP7 block 2 and AHR act -1.
Screening CC(C)Cn1[nH]c2c3c(ccc2c1=O)C(=O)c1ccccc1C3=O returned SENP8 block-1 43*, EBI2 antag 2, SENP6 block 27, SENP8 block-2 7, SENP7 block 7 and AHR act 8.
`CC1CCN(c2ccccc2NC(=O)c2ccc(C#N)cc2F)CC1` gave SENP8 block-1 2, EBI2 antag 2, SENP6 block -3, SENP8 block-2 -1, SENP7 block 4 and AHR act 71*.
`Clc1ccc(-c2nc3nc4ccccc4nc3n2Cc2ccco2)cc1` gave SENP8 block-1 inactive, EBI2 antag 25, SENP6 block 31, SENP8 block-2 4, SENP7 block 5 and AHR act 53*.
Screening CNC(=O)C[C@H]1C(=O)N(CCc2ccccc2)C[C@@H]1c1ccc(OC)cc1 returned SENP8 block-1 -12 and EBI2 antag 8.
`O=[N+]([O-])c1ccc(O)c(/C=N/NC2=NS(=O)(=O)c3ccccc32)c1` gave SENP8 block-1 -103, EBI2 antag 10, SENP6 block 86*, SENP8 block-2 82*, SENP7 block 95* and AHR act 5.
Screening O=C(Nc1cccc(-c2nc3ccccc3[nH]2)c1)c1ccco1 returned SENP8 block-1 6, EBI2 antag -16, SENP6 block 21, SENP8 block-2 -14, SENP7 block 11 and AHR act 51*.
`CCCC(=O)N1CCC(Cc2ccccc2)CC1` gave SENP8 block-1 8, EBI2 antag 4, SENP6 block -19, SENP8 block-2 4, SENP7 block -2 and AHR act -2.
CCOc1ccc(C(=O)Nc2c(C(N)=O)oc3ccccc23)cc1 was read as SENP8 block-1 -1, EBI2 antag -13, SENP6 block 11, SENP8 block-2 -2, SENP7 block -3 and AHR act 46.
For CC1CCN(c2cc(N3CCC(C)CC3)c([N+](=O)[O-])cc2/C=C(\C#N)c2nn(-c3ccccc3)c(N)c2C#N)CC1 the results were SENP8 block-1 60*, EBI2 antag 10, SENP6 block 9, SENP8 block-2 3, SENP7 block 12 and AHR act 4.
For Cc1ccc(C(=O)Nn2cnc3scc(-c4cccs4)c3c2=O)c(O)c1 the results were SENP8 block-1 -12, EBI2 antag 10, SENP6 block 0, SENP8 block-2 2, SENP7 block 6 and AHR act 60*.
Screening CC(=O)c1ccc(Nc2nc(-c3cccnc3)cs2)cc1 returned SENP8 block-1 -457, EBI2 antag 16, SENP6 block 8, SENP8 block-2 -20 and SENP7 block 0.
CC(C)CCNC(=O)Nc1ccc2c(c1)N(C)C(=O)CS2 was read as SENP8 block-1 7, EBI2 antag -3, SENP6 block -15, SENP8 block-2 -9, SENP7 block -2 and AHR act 47*.
Screening C[C@H]1COC[C@@H](C/C=C/c2ccccc2)N1c1ccccc1 returned SENP8 block-1 -27 and EBI2 antag 7.
For Cc1c(Cl)cccc1NC(=O)CCNC(=O)N1CC(=O)Nc2ccccc21 the results were SENP8 block-1 10, EBI2 antag -13, SENP6 block -7, SENP8 block-2 0, SENP7 block -14 and AHR act 2.
CCn1c2ccccc2c2cc(NC(=O)CSc3nnc(-c4ccccc4)o3)ccc21 was read as SENP8 block-1 10, EBI2 antag 2, SENP6 block -10, SENP8 block-2 -10, SENP7 block -12 and AHR act 44.
For O=C(NC1CCCC1)C(c1cccnc1)N(Cc1ccccc1)C(=O)c1csnn1 (stereo unspecified) the results were SENP8 block-1 11, EBI2 antag -13, SENP6 block -16, SENP8 block-2 4, SENP7 block 6 and AHR act -2.

Screening data from PubChem.
